The source made the active and inactive calls. Rule for the calls: active = hit-call score of the fitted dose curve at least 0.9, where 1 is the maximum; inactive = score below 0.9.

The values below come from PubChem BioAssay (EPA / NIEHS).

Read-out in the test: Ezrin (EZR), EZR (gene 7430)
The experiment in a line: LTEA_HepaRG_EZR: Life Technologies and Expression Analysis (LTEA) Assay for Ezrin (EZR) using HepaRG (AID 2283491). The settings on record: mRNA level, 48 h; actives raise or lower the signal. The method, then: It is a marker of Cellular remodeling.Data from the assay component LTEA_HepaRG_EZR was analyzed into 1 endpoint. This assay endpoint, LTEA_HepaRG_EZR, was analyzed with bidirectional fitting relative to DMSO as the negative control and baseline of activity. Using a type of inducible reporter, measures of mRNA induction for gain or loss-of-signal activity can be used to understand regulation of transcription factor activity. To generalize the intended target to other relatable targets, this assay endpoint is annotated to the membrane protein intended target family, where the subfamily is Cellular remodeling.
A total of 1060 chemcials from the ToxCast library were tested in eight-point concentration-response experiments. Cell culture and cytotoxicity assays were conducted at Thermo Fisher Scientific's Custom Services facility (Madison, WI). A single lot of human HepaRG cells (Thermo Fisher Scientific, Frederick, MD) was used for the cell culture experiments. 96-well format collagen type I coated plates of human HepaRG cells were prepared using established methods. Briefly, cryopreserved HepaRG cells were thawed, plated at a density of approximately 100,000 cells/well in HepaRG Thaw, Plate, and General Purpose media (HPRG770, Thermo Fisher Scientific), and incubated for 48 hours. 0.5% DMSO was selected as vehicle control to balance the requisite need of DMSO in HepaRG cultures to maintain differentiation (for example, baseline metabolism, proportions of hepatocytes vs. cholangiocytes), while enabling further hepatic receptor pathway activation (for example, PXR and CAR) in response to chemical exposure. 48 hours after plating, the culture medium was replaced with HepaRG Serum-Free Incudtion Media. Cells were exposed to each test chemical in duplicate and maintained in CO2 incubators for another 48 hours. Chemical plates were thawed to room temperature and 200x concentrations of treatment groups were prepared. 8-point conentration-reponse curves were made with the highest exposure at 100 uM, followed by half-log dilutions, all in 0.5% DMSO. Each test plate contained variouse controls, induction positive controls (1mM phenobarbital), cytotoxicity positive controls ([…] aflatoxin B1), vehicle controls (0.5% DMSO), and total lysis controls (0.5% DMSO). Cell morphology images were taken using an Essen IncuCyte FLR automated microscope, with six 96-well plates imaged in about 24 minutes. Images were captured and exported and JPEG files. Spent culture media was transfered to black-well plates for the LDH assay, and remaining media was sorted at -80 C for later use. Cells were treated with RLT buffer and frozen until shipped for gene expression analysis. Total RNA was isolated from the cell suspension in 75 uL of Buffer RLT (Qiagen, Germantown, MD 20874) by Quintiles/Expression Analysis (Durham, NC) using a custom isolation procedure. Total RNA from each plate well was transferred to a preamplification plate. Fluidigm's 96.96 Dynamic ArrayTM (Fluidigm, Amsterdam, the Netherlands) technology was used for gene expression analyses by quantitative reverse transcription polymerase chain reaction (qRT-PCR, performed by Quintiles/Expression Analysis, Durham, NC)89. Standard TaqManTM Assays (Applied Biosystems/ThermoFisher Scientific, Foster City, CA) were used to assess the expression of 93 genes selected based on their selectivity and sensitivity to important hepatic receptors known to be modulated by environmental chemicals; importance in human hepatocyte functionality; and hepatotoxicity. Three "housekeeping" endogenous control genes were also included and used for normalization: actin beta (ACTB), Glyceraldehyde 3 phosphate dehydrogenase (GAPDH) and RNA Polymerase II Subunit A (POLR2A). qRT-PCR was conducted according to the manufacturer's protocol.
For the molecule `Nc1cc2c3c(c1)C(c1ccccc1)=N[C@@H](NC(=O)c1cccnc1)C(=O)N3CC2`, the result was inactive.

For `OCC1CO1` (stereo not given), the molecule was called inactive.

Regarding `Nc1ccc2ccccc2c1`, the molecule was classed as inactive.

Consider `CCNc1nc(Cl)nc(NC(C)(C)C)n1`, for which the call was inactive.

On to `CC(C)(C)OOC(C)(C)C`, for which the call was inactive.

For the molecule `CSC(C)(C)C=NO`, the outcome was inactive.

For the molecule `O=C(O)C(Cl)Cl`, the molecule was called inactive.

For `COCCOCCO`, the call was inactive.

Consider `CCC1(c2ccccc2)C(=O)N=C(O)NC1=O` (stereo not given), for which the molecule was called inactive.

With `CCCCCCCc1ccc(O)cc1`, the result was inactive.

Consider `CN(C)C(=O)Cl`, for which the molecule was called inactive.

As for `CCCCN(CCCC)SN(C)C(=O)Oc1cccc2c1OC(C)(C)C2`, the molecule was called inactive.

Consider `O=[N+]([O-])c1ccccc1`, for which the molecule was classed as inactive.

Consider `c1cc2c3c(cccc3c1)CC2`, for which the result was inactive.

`O=[N+]([O-])c1ccc(Cl)c(Cl)c1`: the molecule was classed as inactive.

For `CCCN(CCC)c1c([N+](=O)[O-])cc(C(C)C)cc1[N+](=O)[O-]`, the outcome was inactive.

`CCOS(=O)(=O)OCC`: the molecule was classed as inactive.

`[N-]=[N+]=[N-]`: the half-maximal activity concentration (AC50) was 50 µM (active).

Take `CCCCc1ccccc1`: the outcome was inactive.

As for `Nc1ccc(Cl)cc1`, the result was inactive.

For `O=C(O)C1C(C(=O)O)C2(Cl)C(Cl)=C(Cl)C1(Cl)C2(Cl)Cl` (stereo not given), the call was inactive.

Take `Cc1ccc([N+](=O)[O-])cc1C`: the result was inactive.

`c1nc[nH]n1`: the molecule was called inactive.

Consider `c1ccc(OP(Oc2ccccc2)Oc2ccccc2)cc1`, for which the call was inactive.

For the molecule `CC(C)(C)c1ccc(O)cc1`, the call was inactive.

On to `ClC(Cl)c1ccccc1`, for which the result was inactive.

Turning to `O=P1(N(CCCl)CCCl)NCCCO1` (stereo not given), the call was inactive.

Turning to `O=P(Oc1ccccc1)(Oc1ccccc1)Oc1ccccc1`, the molecule was classed as inactive.

Consider `CCC(C)(C)c1ccc(O)cc1`, for which the outcome was inactive.

Regarding `ClC(Cl)(Cl)c1ccccc1`, the molecule was classed as inactive.

Consider `c1ccc2c(c1)Nc1ccccc1S2`, for which the molecule was classed as inactive.

As for `ClC1=C(Cl)C2(Cl)C3C(Cl)C(Cl)CC3C1(Cl)C2(Cl)Cl` (stereo not given), the molecule was called inactive.

In the case of `CCOP(=S)(OCC)SCSCC`, the molecule was called inactive.

As for `CC(Cc1ccc(OCC(=O)O)cc1)NCC(O)c1csc(C(F)(F)F)n1` (stereo not given), the molecule was called inactive.

Consider `CCCCN(CCCC)N=O`, for which the result was inactive.

`CC(Cl)(Cl)C(=O)O`: the molecule was called inactive.

As to `CCOP(=S)(Oc1ccc([N+](=O)[O-])cc1)c1ccccc1` (stereo not given), the call was inactive.

For the molecule `Cc1ccc(N)cc1N`, the molecule was called inactive.

For the molecule `CCOC(=O)c1ccccc1C(=O)OCC`, the call was inactive.

With `CCOc1ccc(C(C)(C)COCc2cccc(Oc3ccccc3)c2)cc1`, the molecule was called inactive.
